Assay results from PubChem BioAssay AID1851 (National Center for Advancing Translational Sciences (NCATS), 2009).
The campaign covered roughly 16,000 compounds. About 5,700 (36%) were called active. About 24% were inconclusive and are not listed. Calls follow the shape of the dose curve; as a rule, active = well fitted curve in the direction sought with a large enough effect; inconclusive = small, poorly fitted or top-dose-only effect, or effect the other way; inactive = no such curve, though single readings can be large or run the other way. The list shows a part of the results.

target: Cytochrome P450 1A2 (Homo sapiens) (UniProt P05177); experiment: Cytochrome panel assay with activity outcomes; settings: recombinant CYP, pro-luciferin dealkylation, luminescence, p450-cyp1a2; series mostly up to 57.1 µM; activity, negative = inhibition: at the top concentration
% is scaled to controls: 0 for no effect and ±100 for the full control effect.

Cytochrome P450 1A2 (Homo sapiens), sequence (P05177 whole entry, looked up): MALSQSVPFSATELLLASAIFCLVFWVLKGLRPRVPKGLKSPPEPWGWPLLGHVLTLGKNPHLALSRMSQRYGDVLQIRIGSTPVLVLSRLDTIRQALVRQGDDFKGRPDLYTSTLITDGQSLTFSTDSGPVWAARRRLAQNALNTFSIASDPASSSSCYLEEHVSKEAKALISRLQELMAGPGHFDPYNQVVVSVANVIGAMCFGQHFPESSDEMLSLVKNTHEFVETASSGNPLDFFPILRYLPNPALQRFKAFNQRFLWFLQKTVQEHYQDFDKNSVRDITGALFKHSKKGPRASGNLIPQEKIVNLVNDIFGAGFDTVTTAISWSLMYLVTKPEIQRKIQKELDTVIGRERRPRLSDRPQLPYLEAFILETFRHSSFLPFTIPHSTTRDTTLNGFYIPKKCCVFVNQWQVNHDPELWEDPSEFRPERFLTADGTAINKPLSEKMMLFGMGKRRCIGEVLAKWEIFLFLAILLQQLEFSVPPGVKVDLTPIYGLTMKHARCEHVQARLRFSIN

AC50, active:
COc1ncc2nc(-c3cn(C)c4ccccc34)c(=O)n(CCC#N)c2n1 5010 nM
CCOc1cc(-c2noc(N)c2C#N)cc(OCC)c1OCC 141 nM
CCC(=O)Nc1cccc(C(=O)/C=C/c2ccccc2)c1 1000 nM
CCNC(=O)c1c(NC(C)=O)sc2c1CCCC2 1260 nM
CCCC[C@@H]1C[C@H]1C(NC(=O)c1ccco1)c1ccccc1 (stereo partly specified) 2000 nM
c1ccc(CCSc2nccn2-c2ccccc2)cc1 1780 nM
COc1ccccc1-c1cc(Nc2ccn[nH]2)ncn1 631 nM
CC(Sc1nnc(C(C)N(C)C)n1-c1ccc(Cl)cc1)C(=O)Nc1ccc2c(c1)OCO2 (stereo unspecified) 17800 nM
CN(C)c1ccc(-c2nc(N3CCNCC3)c3ccccc3n2)cc1 10000 nM
CCc1cc2c(Sc3nc4ccccc4s3)ncnc2s1 1580 nM
O=C1NCCc2c1[nH]c1ccccc21 2820 nM
CCOC(=O)c1cccc2c1-c1ccccc1/C2=N/O 1580 nM
COc1ccc(CNc2ncncc2-c2ccc(N(C)C)cc2)c(OC)c1 631 nM
COc1ccc2[nH]cc(CCNc3cc(-c4cccnc4)ncn3)c2c1 3160 nM
CN(C)/C=C/C(=O)c1ccc(Cl)cc1 4470 nM
Cc1cccc2c1OCC/C2=N\NC(=O)COc1ccccc1Cl 891 nM
COc1cccc(OCC(=O)NN=C2c3ccccc3-c3ccccc32)c1 501 nM
Cc1cccc2c1OCC/C2=N\NC(=O)COc1ccccc1 2510 nM
O=c1c(-c2ccccc2)nc2cncnc2n1-c1ccccc1 5010 nM
O=c1c(-c2cccc(Cl)c2)nc2cncnc2n1-c1ccccc1 2000 nM
COc1ccc(-n2c(=O)c(-c3cccc(Cl)c3)nc3cncnc32)cc1 1000 nM
O=C(NCc1cc(F)cc2c1OCCO2)[C@H]1C[C@@H]1[C@H](NP(=O)(c1ccccc1)c1ccccc1)c1ccccc1 15800 nM
O=C(Nc1ccc2ccccc2c1)[C@H]1C[C@@H]1[C@H](NP(=O)(c1ccccc1)c1ccccc1)c1ccccc1 10000 nM
CCN(CC)S(=O)(=O)c1ccc(C(=O)NC2=C(C(=O)OC)SCC2)cc1 12600 nM
COC(=O)C1=C(NC(=O)c2cccs2)CCS1 2510 nM
COC(=O)C1=C(NC(=O)c2cccc(OC)c2)CCS1 3160 nM

AC50, inactive:
CCC/C=C(\CCC)C(NS(=O)(=O)CC12CCC(CC1=O)C2(C)C)c1ccc(C(=O)OC)cc1 (stereo unspecified)

activity, negative = inhibition, inactive:
COc1ccc(CC(=O)Nc2ccc(-c3noc(-c4cccc(OC)c4)n3)cc2)cc1 -14.6%
CC1(C)C(=O)N(CCN2CCC(C(=O)c3ccc(F)cc3)CC2)c2ccccc21 -12.4%
CCNC(=S)NNC(=O)Cc1ccccc1 9.81%
C#CCCCO/N=C1/C[C@@H](O)[C@@H](O)[C@@H]2[C@H]3C(=O)N(c4ccc(F)cc4F)C(=O)[C@@H]3CC[C@H]12 -9.85% [at 11.4 µM]
O=C(c1cc(Cl)c(=O)n(Cc2ccc(Cl)cc2)c1)N1CCOCC1 -5.88%
CCCCS(=O)(=O)NC1=NCN(Cc2ccco2)CN1 -29.7%
Cc1ccc(S(=O)(=O)N2CCC(C(=O)NCCCOC(C)C)CC2)cc1 -2.51%
Cc1ccc(C)c(NC(=O)C2(C)CC3c4ccccc4C2c2ccccc23)c1 (stereo unspecified) -20.1%
COC(=O)[C@H](CCSC)NC(=O)C/C=C\[C@@H](C)[C@@H](CO)OC -1.07% [at 11.4 µM]
CCN1CCN(CCCNC(=O)C(NC(=O)C2CCC(C)CC2)C(C)C)CC1 (stereo unspecified) -16.2%
Nc1cc(-c2nn[nH]n2)ccc1F 10.3%
Cc1c(NC(=S)N/N=C/c2ccc(O)cc2)c(=O)n(-c2ccccc2)n1C -14.6%
Cc1ccc2[nH]c3nc(CCCn4ccnc4-c4ccccc4)nnc3c2c1 -11.9% [at 11.4 µM]
Cc1noc(C)c1C(=O)N1CCC[C@@]2(CCN(C(=O)Nc3cccc(F)c3)C2)C1 -14.5%
CC(C)CC(=O)Nc1sc2c(c1C#N)CC(C)(C)NC2(C)C -26.2%
Cn1c(N)c(N=Nc2ccc(S(N)(=O)=O)cc2)c(=O)n(C)c1=O -12.8% [at 2.29 µM]
CN(C)CCCn1cnc2cc(Cl)c(Cl)cc21 -19.9% [at 2.29 µM]
CCN1C(=O)[C@H]2[C@H]3[C@H](O)[C@H](O)C/C(=N/OCC[C@H]4C=C[C@H](OC(C)=O)[C@@H](COC(C)=O)O4)[C@@H]3CC[C@@H]2C1=O -1.02% [at 11.4 µM]
NC[C@@H]1O[C@H](O[C@@H]2[C@H](O[C@@H]3O[C@H](CO)[C@@H](COC[C@H]4O[C@@H](CN)[C@@H](O)[C@@H](O)[C@@H]4N)[C@@H]3O)[C@@H](O)[C@@H](N)C[C@H]2N)[C@@H](N)[C@H](O)[C@@H]1O -3.52% [at 25.6 µM]
CCc1cc2c(nc1CC)CCN(CC/C(C)=N/OC[C@@H](O)COCc1ccco1)C2 -8.65% [at 11.4 µM]
CC(=O)c1cc(NC(=O)c2cccc(C(F)(F)F)c2)c(=O)oc1/C=C/N(C)C 3.96%
CC(=C\C(=O)O)/C(=C/c1ccccc1)C(=O)O -20.1%
CC(=O)N/N=C/c1cc([N+](=O)[O-])ccc1OCCOc1ccccc1 -7.66%
O=C(NCc1ccccc1)c1onc(CSc2ccc(F)cc2)c1C(=O)NCCCN1CCOCC1 -21.4%
CC(=O)Nc1ccc(C(=O)NNC(=O)CCc2ccccc2)cc1 -1.45%
FC(F)(F)c1cc(CN2CC3(CCNCC3)C2)cc(C(F)(F)F)c1 -13.1%
CC1=C(C(=O)Nc2ccccc2)C(c2ccco2)NC(=S)N1 (stereo unspecified) -11.4%
CC(=O)Nc1cc(S(=O)(=O)Nc2ccccc2)c(C)cc1C -0.331%
C#C[C@@]1(O)CC[C@@H]2[C@@H]3CCC4=CC(=O)CC[C@@H]4[C@H]3CC[C@]21C -14.1% [at 25.6 µM]
